Consider one sequence from paper PMC7862700, “An all-to-all approach to the identification of sequence-specific readers for epigenetic DNA modifications on cytosine”.

What all share (assay): DAPPL (digital affinity profiling via proximity ligation, sequencing); 10 mM Tris-HCl pH 7.5, 50 mM NaCl, 1 mM DTT, 4% glycerol, room temperature, 30 min; GST-TFs on glutathione beads, 16-mer random dsDNA library, 0.1% formaldehyde crosslink after washing; high values mean tight binding
Conditions in all cases: protein: recombinant; tags: N-terminal GST; dsDNA, one strand shown

In one assay the target is T1, ELK1 (Homo sapiens, UniProt P19419 1-428).
T1 sequence: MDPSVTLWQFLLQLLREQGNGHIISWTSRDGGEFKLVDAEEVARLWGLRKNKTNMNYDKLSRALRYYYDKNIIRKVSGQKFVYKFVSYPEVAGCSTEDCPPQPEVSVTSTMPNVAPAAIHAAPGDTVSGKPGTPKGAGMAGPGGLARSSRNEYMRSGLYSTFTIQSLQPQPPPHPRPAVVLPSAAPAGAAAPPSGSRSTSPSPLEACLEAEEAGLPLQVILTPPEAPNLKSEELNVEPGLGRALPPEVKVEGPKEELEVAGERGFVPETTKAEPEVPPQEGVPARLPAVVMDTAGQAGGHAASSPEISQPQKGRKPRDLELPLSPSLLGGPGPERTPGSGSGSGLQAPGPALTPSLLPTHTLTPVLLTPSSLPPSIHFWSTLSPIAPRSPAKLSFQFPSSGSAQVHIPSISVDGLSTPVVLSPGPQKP
Put shortly: (§1)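 GST fusions of human transcription factors were expressed in yeast and captured with glutathione beads. Once given DNA barcodes and pooled alongside a tag-only sample, they were incubated for 30 min at room temperature with 200 nmole of a random double-stranded 16-mer DNA library in Tris/NaCl/DTT/glycerol buffer, then washed, crosslinked (0.1% formaldehyde), proximity-ligated, PCR-amplified and sequenced on an Illumina NextSeq500. The binding signal of each hexamer is its read frequency for a factor divided by its frequency for the tag-only sample.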

In another assay the target is T2, GABPA (Homo sapiens, UniProt Q06546 1-454).
T2 sequence: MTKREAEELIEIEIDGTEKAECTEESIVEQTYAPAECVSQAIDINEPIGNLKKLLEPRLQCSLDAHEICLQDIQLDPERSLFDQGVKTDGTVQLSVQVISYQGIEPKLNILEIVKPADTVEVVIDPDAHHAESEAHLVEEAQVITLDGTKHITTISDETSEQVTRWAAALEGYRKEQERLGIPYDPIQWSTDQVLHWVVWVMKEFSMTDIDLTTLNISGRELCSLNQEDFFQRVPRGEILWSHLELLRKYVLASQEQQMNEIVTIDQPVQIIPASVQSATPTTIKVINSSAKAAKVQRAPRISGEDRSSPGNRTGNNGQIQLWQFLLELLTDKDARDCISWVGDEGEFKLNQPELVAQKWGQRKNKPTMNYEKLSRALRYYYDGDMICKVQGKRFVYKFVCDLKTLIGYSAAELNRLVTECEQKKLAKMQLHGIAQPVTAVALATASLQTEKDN
The method, boiled down:
as §1

The target in a further assay is T3, ERG (Homo sapiens, UniProt P11308 1-479).
T3 sequence: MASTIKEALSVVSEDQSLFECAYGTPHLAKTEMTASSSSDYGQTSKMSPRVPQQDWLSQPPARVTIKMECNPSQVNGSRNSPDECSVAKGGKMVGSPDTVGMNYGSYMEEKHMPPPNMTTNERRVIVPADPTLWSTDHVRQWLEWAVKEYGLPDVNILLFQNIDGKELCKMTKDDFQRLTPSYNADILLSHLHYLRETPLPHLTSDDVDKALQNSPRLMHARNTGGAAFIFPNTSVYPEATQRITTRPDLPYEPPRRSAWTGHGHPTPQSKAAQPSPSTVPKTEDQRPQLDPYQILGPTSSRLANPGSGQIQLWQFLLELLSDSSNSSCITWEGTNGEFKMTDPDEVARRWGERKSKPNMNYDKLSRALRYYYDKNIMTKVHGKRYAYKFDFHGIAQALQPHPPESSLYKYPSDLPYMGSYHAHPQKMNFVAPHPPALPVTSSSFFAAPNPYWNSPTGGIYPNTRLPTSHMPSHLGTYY
The method, boiled down: as §1

The next assay has as its target ELF1 (Homo sapiens, UniProt P32519 1-619). Put shortly: as §1
The target in a further assay is T4, EHF (Homo sapiens, UniProt Q9NZC4 1-300).
T4 sequence: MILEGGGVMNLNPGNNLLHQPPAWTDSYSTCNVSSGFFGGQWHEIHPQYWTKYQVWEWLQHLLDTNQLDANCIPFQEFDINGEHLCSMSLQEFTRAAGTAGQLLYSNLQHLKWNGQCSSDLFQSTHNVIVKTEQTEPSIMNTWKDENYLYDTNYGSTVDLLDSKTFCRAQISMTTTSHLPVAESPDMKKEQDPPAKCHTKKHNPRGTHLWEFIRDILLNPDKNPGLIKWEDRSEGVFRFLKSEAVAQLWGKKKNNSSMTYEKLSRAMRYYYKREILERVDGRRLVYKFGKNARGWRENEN
Put shortly:
as §1

Another assay concerns the target SPI1 (Homo sapiens, UniProt P17947 1-270). The method, boiled down:
as §1

The target of another assay is SPIB (Homo sapiens, UniProt Q01892 1-262). The method, boiled down:
as §1

Another assay addresses ETV5 (Homo sapiens, UniProt P41161 1-510). The method, boiled down:
as §1

A further assay has as its target ELF4 (Homo sapiens, UniProt Q99607 1-663). The method, boiled down:
as §1

A further assay deals with T5, ELK4 (Homo sapiens, UniProt P28324-2 1-405).
T5 sequence: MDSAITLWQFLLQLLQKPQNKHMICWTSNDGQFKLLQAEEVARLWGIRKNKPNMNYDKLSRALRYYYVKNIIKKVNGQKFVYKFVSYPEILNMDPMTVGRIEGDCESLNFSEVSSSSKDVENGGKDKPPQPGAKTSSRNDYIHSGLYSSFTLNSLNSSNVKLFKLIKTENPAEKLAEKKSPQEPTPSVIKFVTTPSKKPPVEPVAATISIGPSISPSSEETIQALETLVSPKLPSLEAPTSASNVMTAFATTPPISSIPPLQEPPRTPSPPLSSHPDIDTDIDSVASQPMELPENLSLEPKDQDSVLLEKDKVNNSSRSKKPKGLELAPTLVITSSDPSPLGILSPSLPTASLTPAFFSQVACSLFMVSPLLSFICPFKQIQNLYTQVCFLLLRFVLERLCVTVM
The method, boiled down: as §1

The target in the next assay is T6, ETV2 (Homo sapiens, UniProt O00321 1-342).
T6 sequence: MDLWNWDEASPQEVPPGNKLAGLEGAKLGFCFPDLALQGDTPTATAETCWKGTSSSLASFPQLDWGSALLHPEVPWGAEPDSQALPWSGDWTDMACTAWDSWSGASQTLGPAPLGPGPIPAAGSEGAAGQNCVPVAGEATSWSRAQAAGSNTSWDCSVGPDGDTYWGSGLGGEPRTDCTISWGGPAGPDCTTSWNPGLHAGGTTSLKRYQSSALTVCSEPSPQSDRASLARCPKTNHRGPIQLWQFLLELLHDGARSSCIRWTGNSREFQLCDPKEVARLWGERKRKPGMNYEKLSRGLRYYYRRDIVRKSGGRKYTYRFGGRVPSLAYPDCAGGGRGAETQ
Put shortly: as §1

The target of another assay is T7, ELF3 (Homo sapiens, UniProt P78545 1-371).
T7 sequence: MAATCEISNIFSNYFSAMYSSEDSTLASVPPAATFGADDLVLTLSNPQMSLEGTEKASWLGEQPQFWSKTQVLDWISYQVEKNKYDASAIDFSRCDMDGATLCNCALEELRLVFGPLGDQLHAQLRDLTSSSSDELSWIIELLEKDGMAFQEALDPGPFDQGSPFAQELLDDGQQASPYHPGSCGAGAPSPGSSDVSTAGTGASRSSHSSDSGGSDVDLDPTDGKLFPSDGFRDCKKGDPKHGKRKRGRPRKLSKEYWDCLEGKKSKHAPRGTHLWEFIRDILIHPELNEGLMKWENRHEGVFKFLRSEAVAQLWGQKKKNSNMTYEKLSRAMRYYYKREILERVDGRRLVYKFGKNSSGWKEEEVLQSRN
Put shortly:
as §1

Another assay concerns the target ETV1 (Homo sapiens, UniProt P50549 1-477). The method, boiled down: as §1
Another assay addresses T8, ERF (Homo sapiens, UniProt P50548 1-548).
T8 sequence: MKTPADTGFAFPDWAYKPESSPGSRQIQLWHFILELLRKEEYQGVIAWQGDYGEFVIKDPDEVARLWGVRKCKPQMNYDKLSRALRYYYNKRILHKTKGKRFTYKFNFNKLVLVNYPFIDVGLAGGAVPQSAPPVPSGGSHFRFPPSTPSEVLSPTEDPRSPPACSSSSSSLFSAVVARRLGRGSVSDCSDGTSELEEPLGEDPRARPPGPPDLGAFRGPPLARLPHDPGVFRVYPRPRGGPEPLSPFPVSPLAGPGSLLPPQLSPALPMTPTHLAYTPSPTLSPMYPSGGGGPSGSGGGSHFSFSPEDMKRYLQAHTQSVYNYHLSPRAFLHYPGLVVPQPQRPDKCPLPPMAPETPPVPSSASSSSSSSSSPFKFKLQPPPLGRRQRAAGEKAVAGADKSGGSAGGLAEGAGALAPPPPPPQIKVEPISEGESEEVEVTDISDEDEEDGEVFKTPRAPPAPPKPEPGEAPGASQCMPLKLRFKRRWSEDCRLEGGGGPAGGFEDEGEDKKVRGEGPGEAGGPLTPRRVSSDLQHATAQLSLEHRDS
The method, boiled down: as §1

For another assay, the target named is T9, ETV3L (Homo sapiens, UniProt Q6ZN32 1-361).
T9 sequence: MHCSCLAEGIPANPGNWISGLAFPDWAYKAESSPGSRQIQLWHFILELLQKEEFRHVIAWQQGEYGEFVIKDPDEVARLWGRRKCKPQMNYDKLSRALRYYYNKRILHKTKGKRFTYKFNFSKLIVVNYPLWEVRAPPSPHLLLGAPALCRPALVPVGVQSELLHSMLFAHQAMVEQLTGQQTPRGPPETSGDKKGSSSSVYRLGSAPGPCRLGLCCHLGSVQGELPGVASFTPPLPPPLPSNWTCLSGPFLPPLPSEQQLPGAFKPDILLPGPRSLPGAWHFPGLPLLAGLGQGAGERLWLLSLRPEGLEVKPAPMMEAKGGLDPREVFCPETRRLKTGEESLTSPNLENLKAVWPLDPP
The method, boiled down:
as §1

A further assay concerns the target T10, ETV7 (Homo sapiens, UniProt Q9Y603 1-341).
T10 sequence: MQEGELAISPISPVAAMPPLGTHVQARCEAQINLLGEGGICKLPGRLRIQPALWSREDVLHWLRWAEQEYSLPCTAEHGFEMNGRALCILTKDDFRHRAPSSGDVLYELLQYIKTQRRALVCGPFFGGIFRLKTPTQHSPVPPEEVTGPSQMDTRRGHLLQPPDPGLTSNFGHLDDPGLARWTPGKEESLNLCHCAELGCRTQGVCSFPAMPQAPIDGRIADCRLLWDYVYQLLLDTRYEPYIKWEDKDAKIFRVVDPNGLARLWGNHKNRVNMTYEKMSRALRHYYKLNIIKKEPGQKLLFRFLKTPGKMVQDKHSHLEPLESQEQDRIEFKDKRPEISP
The method, boiled down:
as §1

The next assay concerns the target T11, ETV3 (Homo sapiens, UniProt P41162-2 1-143).
T11 sequence: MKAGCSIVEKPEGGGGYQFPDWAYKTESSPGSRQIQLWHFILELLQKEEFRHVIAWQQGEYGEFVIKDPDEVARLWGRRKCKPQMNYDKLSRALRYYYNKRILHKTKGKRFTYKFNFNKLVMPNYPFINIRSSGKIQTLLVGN
The method, boiled down: as §1

The next assay has as its target ETV6 (Homo sapiens, UniProt P41212 1-452). The method, boiled down: as §1

ETV1, sequence (P50549 whole entry): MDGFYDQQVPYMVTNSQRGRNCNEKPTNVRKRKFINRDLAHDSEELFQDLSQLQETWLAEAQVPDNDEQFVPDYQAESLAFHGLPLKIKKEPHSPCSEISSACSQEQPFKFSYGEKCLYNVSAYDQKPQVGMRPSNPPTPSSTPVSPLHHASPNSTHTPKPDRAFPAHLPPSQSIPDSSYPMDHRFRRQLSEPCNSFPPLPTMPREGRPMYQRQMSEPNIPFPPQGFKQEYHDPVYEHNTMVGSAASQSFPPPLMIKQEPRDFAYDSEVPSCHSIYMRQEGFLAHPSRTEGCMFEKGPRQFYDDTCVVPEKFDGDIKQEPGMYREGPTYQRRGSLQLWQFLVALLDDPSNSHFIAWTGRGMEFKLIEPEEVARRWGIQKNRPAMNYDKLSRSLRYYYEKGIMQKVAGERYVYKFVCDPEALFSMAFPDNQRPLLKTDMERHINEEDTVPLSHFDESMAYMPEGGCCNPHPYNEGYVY
ELF4, sequence (Q99607 whole entry): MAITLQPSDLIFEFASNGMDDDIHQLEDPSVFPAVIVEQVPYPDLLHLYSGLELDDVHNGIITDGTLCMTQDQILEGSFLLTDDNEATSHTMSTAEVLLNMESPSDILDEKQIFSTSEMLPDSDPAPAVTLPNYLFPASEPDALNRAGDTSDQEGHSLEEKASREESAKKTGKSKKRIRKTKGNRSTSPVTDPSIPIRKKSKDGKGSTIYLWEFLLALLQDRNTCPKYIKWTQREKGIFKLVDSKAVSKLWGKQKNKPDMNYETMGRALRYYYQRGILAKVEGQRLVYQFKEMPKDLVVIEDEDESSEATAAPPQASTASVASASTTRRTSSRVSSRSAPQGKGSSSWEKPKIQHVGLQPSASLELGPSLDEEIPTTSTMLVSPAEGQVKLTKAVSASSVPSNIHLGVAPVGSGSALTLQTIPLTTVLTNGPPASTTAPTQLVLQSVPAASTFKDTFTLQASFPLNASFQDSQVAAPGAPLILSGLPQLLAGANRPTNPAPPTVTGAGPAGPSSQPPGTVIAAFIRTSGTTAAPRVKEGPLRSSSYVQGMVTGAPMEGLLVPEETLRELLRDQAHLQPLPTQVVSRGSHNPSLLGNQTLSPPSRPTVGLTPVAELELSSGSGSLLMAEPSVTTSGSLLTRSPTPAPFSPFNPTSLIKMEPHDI
SPIB, sequence (Q01892 whole entry): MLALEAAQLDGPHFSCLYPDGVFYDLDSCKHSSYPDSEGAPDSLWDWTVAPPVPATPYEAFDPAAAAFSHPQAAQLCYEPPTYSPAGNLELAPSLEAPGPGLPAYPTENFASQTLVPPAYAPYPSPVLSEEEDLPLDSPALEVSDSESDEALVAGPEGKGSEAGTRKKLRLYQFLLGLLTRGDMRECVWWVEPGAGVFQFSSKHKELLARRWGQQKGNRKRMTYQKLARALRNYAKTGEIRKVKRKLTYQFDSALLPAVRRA
ELF1, sequence (P32519 whole entry): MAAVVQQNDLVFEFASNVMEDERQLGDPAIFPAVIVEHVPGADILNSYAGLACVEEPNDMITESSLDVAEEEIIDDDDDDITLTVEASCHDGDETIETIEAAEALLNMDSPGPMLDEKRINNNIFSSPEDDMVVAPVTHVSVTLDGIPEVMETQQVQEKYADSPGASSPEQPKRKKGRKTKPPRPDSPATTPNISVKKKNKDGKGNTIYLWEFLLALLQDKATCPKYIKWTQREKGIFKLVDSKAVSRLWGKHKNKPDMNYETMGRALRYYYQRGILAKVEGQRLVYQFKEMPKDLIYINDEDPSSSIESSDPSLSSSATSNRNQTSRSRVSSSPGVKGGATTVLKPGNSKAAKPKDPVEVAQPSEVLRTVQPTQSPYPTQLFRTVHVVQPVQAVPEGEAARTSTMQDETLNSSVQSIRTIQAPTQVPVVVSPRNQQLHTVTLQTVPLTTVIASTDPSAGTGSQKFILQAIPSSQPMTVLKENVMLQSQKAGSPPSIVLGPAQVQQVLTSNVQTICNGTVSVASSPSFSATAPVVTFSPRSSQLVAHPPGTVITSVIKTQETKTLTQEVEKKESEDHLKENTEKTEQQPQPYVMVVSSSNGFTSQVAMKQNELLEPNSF
ETV5, sequence (P41161 whole entry): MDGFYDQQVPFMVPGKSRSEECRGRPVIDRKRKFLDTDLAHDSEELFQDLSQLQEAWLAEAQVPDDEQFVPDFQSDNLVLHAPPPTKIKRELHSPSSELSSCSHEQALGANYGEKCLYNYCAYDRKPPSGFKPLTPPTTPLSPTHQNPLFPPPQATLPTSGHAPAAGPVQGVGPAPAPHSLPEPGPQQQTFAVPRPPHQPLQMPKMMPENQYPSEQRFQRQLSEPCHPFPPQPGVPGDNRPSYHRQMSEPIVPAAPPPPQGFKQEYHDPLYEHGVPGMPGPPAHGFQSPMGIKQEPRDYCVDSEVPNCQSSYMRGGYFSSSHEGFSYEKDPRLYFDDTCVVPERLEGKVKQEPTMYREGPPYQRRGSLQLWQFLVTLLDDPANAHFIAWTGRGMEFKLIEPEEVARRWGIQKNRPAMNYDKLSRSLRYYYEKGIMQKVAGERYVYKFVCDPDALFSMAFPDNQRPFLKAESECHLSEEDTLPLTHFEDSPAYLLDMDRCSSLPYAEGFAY
ETV6, sequence (P41212 whole entry): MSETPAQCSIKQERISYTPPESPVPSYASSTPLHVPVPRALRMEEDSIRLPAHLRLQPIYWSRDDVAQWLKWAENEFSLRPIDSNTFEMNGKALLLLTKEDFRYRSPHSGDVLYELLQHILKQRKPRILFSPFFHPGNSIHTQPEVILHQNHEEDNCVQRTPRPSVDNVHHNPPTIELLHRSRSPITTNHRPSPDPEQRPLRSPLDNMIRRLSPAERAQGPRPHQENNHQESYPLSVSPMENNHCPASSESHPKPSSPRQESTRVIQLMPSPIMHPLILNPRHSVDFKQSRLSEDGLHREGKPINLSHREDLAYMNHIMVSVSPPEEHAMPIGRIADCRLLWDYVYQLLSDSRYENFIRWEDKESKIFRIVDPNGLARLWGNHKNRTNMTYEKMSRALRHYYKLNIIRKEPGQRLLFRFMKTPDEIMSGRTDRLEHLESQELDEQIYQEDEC

As for CGTAGC, the binding signal with ELK1 was 1.07 fold enrichment (6-mer frequency, TF over GST control); with GABPA, 1.08 fold enrichment (6-mer frequency, TF over GST control); with ERG, 1.04 fold enrichment (6-mer frequency, TF over GST control); with ELF1, 1.1 fold enrichment (6-mer frequency, TF over GST control); with EHF, 1.05 fold enrichment (6-mer frequency, TF over GST control); in the assay with SPI1 it was 1.04 fold enrichment (6-mer frequency, TF over GST control). The binding signal with SPIB is 1.07 fold enrichment (6-mer frequency, TF over GST control); with ETV5, 1.08 fold enrichment (6-mer frequency, TF over GST control); in the assay with ELF4, 1.07 fold enrichment (6-mer frequency, TF over GST control); with ELK4, 1.23 fold enrichment (6-mer frequency, TF over GST control); with ETV2, 1.03 fold enrichment (6-mer frequency, TF over GST control); with ELF3, 1.12 fold enrichment (6-mer frequency, TF over GST control). Also, the binding signal was 1.15 fold enrichment (6-mer frequency, TF over GST control) with ETV1; 1.03 fold enrichment (6-mer frequency, TF over GST control) with ERF; 1.09 fold enrichment (6-mer frequency, TF over GST control) in the assay with ETV3L; 1.09 fold enrichment (6-mer frequency, TF over GST control) with ETV7; 1.04 fold enrichment (6-mer frequency, TF over GST control) in the assay with ETV3; 1.1 fold enrichment (6-mer frequency, TF over GST control) with ETV6.
